Measurements from PubChem BioAssay (NCATS).
Records with an inconclusive call do not appear. The source made the active and inactive calls. Calls follow the shape of the dose curve; as a rule, active = well fitted inhibition curve with a large enough effect; inconclusive = small, poorly fitted or top-dose-only effect; inactive = flat fitted curve, though single readings scatter.

How the values were obtained:
Test in all cases: qHTS profiling for inhibitors of Plasmodium falciparum proliferation (AID 504749); also: nearly all actives have a fitted effect of over 60% in size
Settings in all cases: P. falciparum in erythrocytes, SYBR Green DNA, 72 h; series mostly up to 28.7 µM
CP256 = tested on: CP256
Procedure, shortened: (§1)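 In a 72 h erythrocytic culture (37 C, humidified, 5% CO2) at 2.5% hematocrit and 0.3% starting parasitemia, compounds were tested; SYBR Green I in detergent lysis buffer stained parasite DNA overnight.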

CP260 = tested on: CP260
Procedure, shortened: as §1

CP262 = tested on: CP262
Procedure, shortened: as §1

CP265 = tested on: CP265
Procedure, shortened: as §1

CP266 = tested on: CP266
Procedure, shortened: as §1

CP268 = tested on: CP268
Procedure, shortened: as §1

CP269 = tested on: CP269
Procedure, shortened: as §1

CP286 = tested on: CP286
Procedure, shortened: as §1

CP291 = tested on: CP291
Procedure, shortened: as §1

CP297 = tested on: CP297
Procedure, shortened: as §1

Measured: Potency

COc1ccc2nc(S(=O)Cc3ncc(C)c(OC)c3C)[nH]c2c1 (centres undefined)
inactive: all assays above

CC(c1cc2ccccc2s1)N(O)C(N)=O (centres undefined)
inactive: all assays above

N[C@@H]1CONC1=O
not listed: CP297
inactive: all other assays above

CCc1ccc(CCOc2ccc(CC3SC(=O)NC3=O)cc2)nc1 (centres undefined)
inactive: all assays above

Nc1ccc(S(=O)(=O)Nc2ccnn2-c2ccccc2)cc1
inactive: all assays above

Cc1ccc(N(CC2=NCCN2)c2cccc(O)c2)cc1
inactive: all assays above

N=c1nc(N2CCCCC2)cc(N)n1O
inactive: all assays above

Nc1nc2c(ncn2COCCO)c(=O)[nH]1
inactive: all assays above

Cc1[nH]c(=O)c(C#N)cc1-c1ccc2nccn2c1
inactive: all assays above

Clc1cccc(Cl)c1NC1=NCCN1
inactive: all assays above

O=c1[nH]cnc2[nH]ncc12
inactive: all assays above

CC(=O)Oc1ccccc1C(=O)O
inactive: all assays above

CNC[C@H](O)c1cccc(O)c1
inactive: all assays above

N#Cc1ccc(C(c2ccc(C#N)cc2)n2cncn2)cc1
inactive: all assays above

NC[C@H](O)c1ccc(O)c(O)c1
inactive: all assays above

NC(=O)c1cnccn1
inactive: all assays above

NS(=O)(=O)c1cc2c(cc1Cl)NC=NS2(=O)=O
inactive: all assays above

O=C1CCC(N2C(=O)c3ccccc3C2=O)C(=O)N1 (centres undefined)
inactive: all assays above

CC(C[N+](C)(C)C)OC(N)=O (centres undefined)
inactive: all assays above

Cc1cn[nH]c1
inactive: all assays above
